# According to ChEMBL document CHEMBL1157539, “Thousands of chemical starting points for antimalarial lead identification” (Nature, 2010):
# Test system: Plasmodium falciparum
# Test: GSK_TCMDC: Inhibition of Plasmodium falciparum 3D7 in whole red blood cells, using parasite LDH activity as an index of growth. Test compounds present at 2uM
# Type: functional
row,Structure (SMILES),Inhibition [%]
1,O=C(NCCN1Cc2ccccc2C1=O)c1ccc(Oc2ccc(C(=O)NCCN3Cc4ccccc4C3=O)cc2)cc1,99
2,O=C(Cc1cccnc1)Nc1cccc(-c2cccc(-c3nc4cc(C(F)(F)F)ccc4[nH]3)c2)c1,99
3,CCCCCC(NCCCC)c1ccc(OCCOc2ccc(C(CCCCC)NCCCC)cc2)cc1.Cl (stereo not given),88
4,COC(=O)c1cccc(CNCc2ccc(-c3ccc(-c4nc5cccc(C)c5[nH]4)s3)cc2)c1.O=C(O)C(F)(F)F,100
5,O=C(NC1CC1)c1cnc(N2CCC(COc3cccc(F)c3)CC2)c(Cl)c1,89
6,Cc1cccc(CNc2nc(C)cc(N[C@@H](Cc3ccccc3)C(=O)NCCOc3ccccc3)n2)c1.O=C(O)C(F)(F)F,93
7,COC(=O)c1cc(OC2CCOC2=O)cc2c1OC(C)(C)O2 (stereo not given),97
8,NC1=NC(c2ccccc2)(c2ccccc2)C(=O)N1Cc1ccc(-c2cccnc2)cc1.O=CO,99
9,O=C(/C=C/c1ccc(Cl)c(Cl)c1)NCCCCCN1CCN(C(=O)Nc2ccc(C(F)(F)F)cc2)CC1,99
10,CCSc1nnc(C2CCCN(CC(=O)Nc3cc(C(F)(F)F)ccc3Cl)C2)n1CC (stereo not given),99
11,COC(=O)c1ccccc1COc1ccc(CC2(NC(=O)[C@H](Nc3ccc(C#N)c4ccccc34)C(C)(C)C)CCCC2)cc1,95
12,COCCOc1ccc(Nc2nccc(-c3c(-c4cccc(NC(=O)c5c(F)cccc5F)c4)nn4ccccc34)n2)cc1F,90
13,CC(=O)N(Cc1nc(-c2cc(Cl)c(Cl)s2)cs1)c1c(C)cccc1C,98
14,O=C(NC1CC1)c1ccc(N2CCN(Cc3ccc(Cl)cc3)CC2)nc1.O=C(O)C(F)(F)F,84
15,CCCCCCCN1CC[C@@H](CCCc2ccnc3ccc(OCC4CCCNC4)cc23)[C@@H](CC)C1.Cl (stereo not given in full),98
16,CC[C@H](C)CNC(=O)c1cncc(-c2cccc(CN3CCC(N4CCCC4)CC3)c2)c1.O=C(O)C(F)(F)F,97
17,CN(C)CCC1CCN(CCS(=O)(=O)c2cccc(Nc3ncc(-c4cccc(F)c4)cn3)c2)CC1,96
18,CCCN(C(=O)c1ccccc1C)c1nnc(-c2ccccc2C)s1,90

row,Structure (SMILES),Inhibition [%]
1,CCOC(=O)c1cc(=O)c2ccc(OCC#N)cc2o1,88
2,O=[N+]([O-])c1ccc(-c2ccc(C=NNc3nc(Nc4ccccc4)nc(Nc4ccccc4)n3)o2)cc1,91
3,COc1cc(F)c2ncc(F)c([C@@H](O)CN3CCC(NCc4cc5c(cn4)OCCO5)CC3)c2c1.Cl,100
4,Br.COc1ccc(CCON2C(=N)N=C(N)NC2(C)C)cc1OC,96
5,CNC(=O)c1ccccc1Nc1nc(Nc2cccnc2)ncc1C.Cl,93
6,O=C(Cn1cc(C(F)(F)F)cc(Cl)c1=O)N1CCN(S(=O)(=O)c2ccc(Cl)cc2)CC1,99
7,Cc1ccc(Nc2ccnc(Nc3ccc(C)c(F)c3)n2)cc1O.Cl,100
8,CC(C)(C)N1CCC(N(Cc2ccc(-c3ccc(C(F)(F)F)cc3)cc2)C(=O)Cn2c(CCc3cccc(F)c3F)cc(=O)c3cccnc32)CC1.O=C(O)C(O)C(O)C(=O)O,100
9,N#CC1(c2ccccc2)CCN(c2nc(NCCCN3CCCC3=O)nc(N3CCCC4CCCCC43)n2)CC1 (stereo not given),95
10,COc1cccc(CNC[C@@H](O)[C@H](Cc2ccccc2)NC(=O)c2cc3c4c(c2)c(C(C)C)cn4CCS(=O)(=O)N3C)c1.O=CO,98
11,Fc1ccc2[nH]c(-c3ccc(-c4ccc(CN5CCCCC5)cc4)s3)nc2c1.O=C(O)C(F)(F)F,92
12,CC(=O)Nc1ccc(C(=O)Nc2cccc(-c3cccc(-c4nc5cccc(C)c5[nH]4)c3)c2)cn1,100
13,CC(C)OC(=O)c1cccnc1SCC(=O)Nc1ccc(C(F)(F)F)cc1Cl,97
14,Cc1cccc2nc(-c3cccc(-c4ccc(NC(=O)Cc5ccon5)cc4)c3)[nH]c12,87
15,Cc1cc(N[C@@H](CC(C)C)C(=O)Nc2ccccc2)nc(NCC2CCCCC2)n1.O=C(O)C(F)(F)F,100
16,CN1CCN(c2ccnc3ccc(NC(=O)Nc4ccc(-c5ccncc5)c5ccccc45)cc23)CC1,100
17,CN(C)CCNC(=O)NC1CN(c2ncnc3cc(-c4ccccc4)sc23)C1.O=C(O)C(F)(F)F,100
